Pf Dd2 inh: inhibitors of Plasmodium falciparum Dd2 growth; P. falciparum Dd2 growth, SYBR Green, 72 h; Potency, µM (series often up to 28.9 µM), for the others: at the top dose activity, negative = inhibition, usual class: inhibitors; 120,000 tested, 4.3% active; active means well fitted inhibition curve with a large enough effect;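 further: plate controls were DMSO vehicle for no effect and reference drug for full effect; nearly all actives have a fitted effect of over 65% in size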
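Readout: SYBR Green fluorescence, 485 nm excitation, 535 nm emission, after ~16 h lysis at 37C. Before that, Dd2-infected red cells (2.5% hematocrit) grew 72 h with compound, 29 uM top final concentration.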
Active calls of the source: *; i = inactive; [ ] = dose if it differs, or a comment. Many of the other results were omitted from the sample, so hits are more common in it than they were. Potency means the concentration at half of the fitted maximal effect.

SMILES	Pf Dd2 inh
Cc1ccc(C(=O)N2CC(C(=O)N(C)C)C3(CCOCC3)C2)c(C)c1 (stereo not drawn)	-3%
Cc1ccccc1CN1C(=O)c2ccccc2Sc2ccc(C(=O)OCc3ccco3)cc21	8.9µM*
CCC(=O)N1Cc2ccccc2CC2(CCCN2Cc2ccccn2)C1 (stereo not drawn)	5%
Cc1noc(C)c1-c1cc2cc(CNC3CC3)oc2c(NC2CCN(C)CC2)n1	-14%[44.1 µM]
CCCC(=O)Nc1ccc([C@H]2OCC(=O)N(CC(C)C)[C@@H]2CO)cc1	-3%[44.1 µM]
Cc1nn(C)cc1CN(C)C(=O)Cn1nc2n(c1=O)CCC(N)CC2 (stereo not drawn)	i
CCCc1nc(C(=O)N2CCCCC2C(=O)OCC)cs1 (stereo not drawn)	1%
COC(=O)c1c(NC(=O)c2ccc(S(=O)(=O)N(C)C3CCCCC3)cc2)sc2c1CCN(C)C2	8.9µM*
O=C(NC1CCCCC1)N1CCN(c2ccc(Cl)nn2)C(=O)C1	-8%
COc1ccccc1NC(=O)c1sc2cccc(Cl)c2c1Cl	42%
CCCNC(=O)C1CCC(Cn2c(=O)c3sccc3n(CC(=O)NCc3ccccc3)c2=O)CC1 (stereo not drawn)	-16%
CN(CC1CCOCC1)C(=O)Nc1cc(F)cc(F)c1	-21%
Cc1ccc(C(=O)N2C[C@@H](COCC(N)=O)[C@H](c3ccncc3)C2)cc1	5%
Nc1c(C(=O)Nc2cccc(Br)c2)sc2nc3c(cc12)N1CCC3CC1	i
COc1cccc(CN2C(=O)CCCCC2C(=O)NC2CCCCCC2)c1 (stereo not drawn)	8.9µM*
Cc1cc2cc(-c3c(C)noc3C)nc(N3CCN(c4ccccn4)CC3)c2o1	-23%[44.1 µM]
COc1ccc(CC(=O)NCCc2sc(-c3ccc(Cl)cc3)nc2C)cc1OC	i
Cc1ccc(OCCSc2nc3ccc(NC(=O)c4cccs4)cc3s2)cc1	1µM*
O=C(O)CCCC(=O)N1Cc2ccccc2CC2(CCCN(CC3CCCC3)C2)C1 (stereo not drawn)	10%
CCOC(=O)C1CCCCN1C(=O)c1cn(C(c2ccccc2)c2ccccc2)nn1 (stereo not drawn)	-14%
COc1cccc(CCC(=O)N2CCC3(CC2)N=C(c2ccccc2)NO3)c1	11µM*
CCC(Cc1ccccc1)NC(=O)Cn1ncc2c3ccccc3n(Cc3ccc(F)cc3)c2c1=O (stereo not drawn)	-5%
COc1cccc(CN2CCOC[C@H](Oc3cccnc3)C2)c1	i
CCc1ccccc1Nc1nn2c(=O)c3ccc(C(=O)Nc4cc(C)cc(C)c4)cc3nc2s1	-2%
CN1C(=O)CC(C(=O)O)C12CCN(Cc1cnn(-c3ccc(F)cc3)c1)CC2 (stereo not drawn)	-3%
SMILES	Pf Dd2 inh
Cn1cc(CN2CCn3c(nnc3[C@@H]3C[C@@H](O)CN3Cc3cccnc3)C2)c2ccccc21	-26%
COc1ccc(-c2ccc3nnc(CNC(=O)COc4cccc(C)c4)n3n2)cc1	-6%
Cc1nn2c(c1-c1ccccc1Oc1ccccc1)N(Cc1cccc(C#N)c1)CCC2	-9%[44.1 µM]
O[C@H]1[C@H](NCc2ccncc2)[C@H]2CO[C@H](O2)[C@@H]1N1CCN(c2ccccc2)CC1	i
CCc1ccc2c(c1)NC(c1ccc(F)cc1)=NC(c1ccncc1)=N2	-13%
CCOC(=O)c1ccccc1NC(=O)Cn1c(=O)n(-c2ccc(CC)cc2)c(=O)c2c(C)c(C(=O)N(C)C)sc21	-21%
O=C(C[C@@H]1CCNC[C@@H]1Cc1cc(CN2CCCCC2)on1)N1CCCCC1	-25%[44.1 µM]
Cc1noc(-c2ccccc2OC2CCN(C(=O)c3cnccn3)C2)n1 (stereo not drawn)	14%
O=C(Nc1ccc(F)cc1F)N1CCC(OC2CCN(Cc3ccccc3)CC2)CC1	i
CNC(=O)CN(C)C(=O)c1coc(COc2ccc3ccc(OC)cc3c2)n1	-21%
Cc1nn(-c2ccc(C(C)C)cc2)c(C)c1[C@@H]1C=C[C@@H](NCc2ccc(F)cc2)C1	4µM*
COC[C@H]1CCCN1C(=O)CC[C@@H]1CNC(=O)[C@@H]2C[C@H](NC(=O)c3ccccc3)CN12	-9%[44.1 µM]
O=C(NC1CC1)C1(c2ccc(Cl)cc2)CCOCC1	9%[44.1 µM]
Cn1cc(C(=O)NCC2CN(C(=O)Cc3cccc(Oc4ccccc4)c3)CC23CN(c2ccccc2)C3)cn1 (stereo not drawn)	-21%
O=C(c1ccc2c(c1)OCO2)N1CC(c2noc(C3CCCN3CC3CC3)n2)C1 (stereo not drawn)	5µM*
O=C(NC1CCN(c2cc(-c3ccc(Cl)cc3)[nH]n2)C1)c1ccc(Br)o1 (stereo not drawn)	13µM*
NC(=O)c1n[nH]c2c1CN(CC1(O)CNCCOC1)CC2 (stereo not drawn)	-15%
Cc1cccc2nc(C(=O)N3CCn4nc(Cc5ccccc5)cc4C3)cn12	-19%
Cn1ccc2c(C(=O)NCCc3cnc[nH]3)nc(-c3cccc(C(F)(F)F)c3)cc21	-15%[44.1 µM]
COc1ccc(NC(=O)CCCSc2nc(-c3ccco3)cc(C(F)(F)F)n2)cc1	85%
OCCC1CN(c2nc(-c3ccccc3)nc3c2CCC3)CCN1C1CCCC1 (stereo not drawn)	10µM*
O=C(c1ccncn1)N1C[C@@H](COCC2CC2)[C@H](c2ccncc2)C1	1%
CCOC(=O)c1c(NC(=O)COc2cccc(C)c2C)sc2c1CCCCC2	69%
O=S(=O)(NC[C@H]1OC[C@@H](NCc2cccnc2)[C@@H]1O)c1ccccc1	-7%[44.1 µM]
CN1CCC(Oc2nccnc2N2CCc3ccccc3C2)C1 (stereo not drawn)	8.9µM*
SMILES	Pf Dd2 inh
CCc1ccc(NC(=O)CSc2nc(-c3ccc(C)cc3)nc3c2Cc2c(CO)cnc(C)c2O3)cc1	-27%
CN1CC(=O)N(c2ccc(Cl)cc2)Cc2c(NCc3cccs3)ncnc21	i
O=C1CSC2(C(=O)N(Cc3cccc(C(F)(F)F)c3)c3ccccc32)N1c1ccc(F)c(F)c1 (stereo not drawn)	11µM*
CSCC(=O)N1C[C@@H](NC(=O)NC2CCCCC2)C[C@H]1C(=O)N[C@H](Cc1c[nH]c2ccccc12)C(N)=O	-5%
O=C1NCc2ccccc2CC12CCCN(Cc1cc(F)ccc1O)C2 (stereo not drawn)	8.9µM*
CCSc1nn(CC(=O)Nc2ccc(C(=O)OC)cc2)c(N)c1S(=O)(=O)c1ccc(C)cc1	-15%
CCc1ccc2oc(-c3cccc(NC(=O)COc4ccccc4Cl)c3)nc2c1	42%
CCc1ccccc1Nc1sc(C(=O)c2cccc(OC)c2)c(N)c1S(=O)(=O)c1ccccc1	11µM*
COc1cccc2sc(N(Cc3cccnc3)C(=O)Cc3ccccc3)nc12	i
Cc1ccccc1NC(=O)Cn1cc(C(=O)c2ccco2)c2ccccc21	-5%
Cc1ccc(OCCN2CCC3(CC2)C(C(=O)O)CC(=O)N3C)c(C)c1 (stereo not drawn)	-14%
COc1ccccc1C(=O)N1CCC2CC(=O)NCCC2C1 (stereo not drawn)	8%
CCC1=Nc2cc(C(=O)NC3CCC(C)CC3)ccc2Sc2ccc(C)cc21 (stereo not drawn)	10µM*
N#Cc1ccc(CN2CC[C@H](c3nnc(Cc4ccccc4)o3)C2)cc1	i
FC(F)(F)c1ccc(CN2CC[C@H](c3nc4ccccc4[nH]3)C2)cc1	i
CCn1cc(S(=O)(=O)c2cccc(C)c2)c(=O)c2cc(F)c(N3CCN(c4ccccc4)CC3)cc21	i
CNC(=O)[C@@H]1CN(C(=O)c2cc(C)n(CCOC)c2C)C[C@H]1c1n[nH]c(C)n1	-15%
N#Cc1ccc(OCc2nc3c(n2Cc2ccccc2)C(=O)N(CC2CC2)CCN3)cc1	10µM*
COc1ccc(C(=O)N2CCC3(Cc4ccccc4NC3=O)C2)cc1 (stereo not drawn)	i
CCc1ccccc1NC(=O)C1c2ccccc2C(=O)N(CCOC)C12CCCC2 (stereo not drawn)	i

Screening results: PubChem BioAssay, National Center for Advancing Translational Sciences (NCATS)
